The structures appear in SMILES notation. Where only a bound is given, the exact number is not on record here.

For orientation: Kd means the equilibrium constant for the complex coming apart. Read a low Kd as tighter binding.
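Also: kd values determined as follow-up on hits from a single-replicate KINOMEscan panel screen.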

The experiment deals with T1, DRAK1.
T1 construct: gene STK17A
On to `Nc1nc(-c2ccc3c(N)n[nH]c3c2)cc(N2CCCCC2)n1` [GSK2228768], for which the Kd came to 110 nM. That is a sub-micromolar value.

As to `Fc1cccc(COc2ccc(Nc3ncnc4nn5ccccc5c34)cc2Cl)c1` [GW689066], the dissociation constant (Kd) is above 10000 nM. Then `C[C@H]1CC[C@@H](C(=O)Nc2ccccc2)CN1c1cc(-c2ccc3c(N)n[nH]c3c2)nc(N)n1` [GSK2283293], with 11 nM; and `CC(C)(C)c1ccc(-n2cnc3c(N)ncnc32)cc1` [SKF-97263], with 450 nM.

The record behind these values is PMC5540273 (PLoS ONE, 2017).
